In PubChem BioAssay (NCI):
The panel holds about 83,000 compounds, 20% with a hit somewhere; the sample as a whole holds those more often.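 The endpoint reported here, percent growth, reads 100 for growth as untreated, 0 for no net growth and -100 for all cells dead.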 A number with no mark means an inactive call. Calls of active or inactive are those of the source. Rule for the calls: active = growth percent below 10; inactive = the rest.

Legend:
Assay in all cases: NCI-60 one-dose screen, 48 h (100 = growth as untreated, 0 = no growth, -100 = all killed)
Settings in all cases: 10 µM unless noted
[1] = tested on: NCI-H23 lung
[2] = tested on: NCI-H226 lung
[3] = tested on: NCI-H322M lung
[4] = tested on: HOP-62 NSCLC
[5] = tested on: NCI-H460 lung
[6] = tested on: HOP-92 NSCLC
[7] = tested on: NCI-H522 lung
[8] = tested on: A549/ATCC NSCLC
[9] = tested on: 786-0 renal

| SMILES | growth [1] | growth [2] | growth [3] | growth [4] | growth [5] | growth [6] | growth [7] | growth [8] | growth [9] |
| --- | --- | --- | --- | --- | --- | --- | --- | --- | --- |
| COc1cc(C(=O)/C=C/c2c(C(F)(F)F)nc3ccccn23)cc(OC)c1OC | -50.3% (active) | -25.5% (active) | 8.14% (active) | -26.9% (active) | -44.4% (active) | 2.54% (active) | -51.4% (active) | 9.73% (active) | -60.9% (active) |
| Cn1cc(Nc2nccc(-c3ccc(N4CCCC4)c(C#N)c3)n2)cn1 | 63.3% | 78.9% | 52% | 25.5% | 8.94% (active) | 67% | 22% | 22.6% | 42.7% |
| COc1cc(CNC(=O)/C=C/C=C/c2ccc3c(c2)OCO3)ccc1OCc1cn(-c2ccc(Cl)c(Cl)c2)nn1 | -34.1% (active) | 31.2% | 21.6% | -19.8% (active) | -57.5% (active) | -14.7% (active) | 5.67% (active) | 2.23% (active) | -40.6% (active) |
| CN(C)CN1CCN(c2ccc3nc(-c4ccc5nc(-c6ccc(C(F)(F)F)cc6)[nH]c5c4)[nH]c3c2)CC1 | 55.6% | 64.2% | 87.1% | 57.6% | 10.6% | 75.8% | 42.1% | 83.8% | 78.5% |
| Cc1[nH]c(-c2nc3ccccc3[nH]2)c(C)c1C(=O)N1CCOCC1 | 88.5% | 91.4% | 94.6% | 105% | 101% | 91.1% | 91% | 101% | 102% |
| C=CCN1C(=O)[C@]2(SC1=S)[C@H](c1cccc(Cl)c1)CN(C)[C@]21C(=O)NC2C=CC(Cl)=C[C@H]21 (stereo partly specified) | 45.7% | 43.4% | 87.2% | 63.9% | 55.3% | -6.48% (active) | 41.3% | 41.9% | 24.8% |
| O=C1Nc2ccccc2/C1=N/N=C/c1c[nH]c2ccccc12 | 82% | 62.7% | 72.9% | 67.3% | 63% | 75.2% | 69.2% | 78.4% | 91.9% |
| CS(=O)(=O)c1ccc(N/N=C/c2c(-c3ccc(S(C)(=O)=O)cc3)[nH]c3ccc(F)cc23)cc1 | 41.6% | 67.2% | 45% | 28.1% | 12.8% | 16.3% | 27.6% | 44.7% | 15.9% |
| N=C(N)c1ccc(-c2ccc(/C=C/c3ccccc3)s2)cc1 | 55.2% | 84.7% | 1% (active) | 33.3% | -60.1% (active) | 34.7% | 20% | 12.7% | -38.3% (active) |
| CCOC(=O)c1c(C)nc2c(c1N)/C(=C/c1ccc(OC)cc1)C(=O)N2Cc1ccc(F)cc1 | -38.2% (active) | 8.52% (active) | 9.93% (active) | -45.3% (active) | 2.95% (active) | -55.6% (active) | -69.6% (active) | 12% | -50.6% (active) |
| O=[N+]([O-])c1ccc(-c2cc3c(Nc4ccc(Sc5nc6ccccc6s5)c(Cl)c4)ncnc3s2)cc1 | 19.9% | 76.2% | 55.5% | 36.1% | 11.8% | 56.6% | 30% | 18.5% | 61.6% |
| CCCCCCN(CCCCCC)CC(O)c1cccc2ccc(Cl)cc12 (stereo unspecified) | 38.8% | 85.6% | 66.4% | 31.8% | 44% | 3.01% (active) | 38.1% | 67.2% | 53.2% |
| C[C@@H]1CC[C@@H]2[C@@H]1[C@H](OC(=O)c1ccc3ccccc3c1)[C@]1(C3CCCCC3)C[C@@H](OC(=O)CO)[C@@]2(C)O1 | 65.1% | 51.8% | 81.5% | 68% | 49.9% | 34.9% | 49.4% | 48.8% | -7.27% (active) |
| c1ccc2c(c1)nc(-n1ccnc1)c1nc3ccccc3n12 | 65.8% | 65.7% | 71.9% | 47.9% | 40.7% | 80.9% | 26.9% | 54.3% | 73.1% |
| CCCNCC(=O)Nc1ccc(C(=O)OC(C)(C)CC)cc1 | 102% | 95% | 97% | 99.7% | 104% | 74.4% | 66.6% | 97.1% | 90.8% |
| O=S(=O)(Nc1ccsc1-c1nc(-c2ccccc2)no1)c1cc(Cl)cc(Cl)c1 | 94.4% | 98.6% | 95.4% | 76.2% | 100% | 83.5% | 77.3% | 90% | 98.5% |
| Cl.Fc1c[c-]c(-c2ccccn2)c(F)c1.[Pt].c1ccc([PH+](c2ccccc2)c2ccccc2[PH+](c2ccccc2)c2ccccc2)cc1 | -84.6% (active) | -70% (active) | -99.4% (active) | -62.2% (active) | -73.2% (active) | -68% (active) | -63% (active) | -68.9% (active) | -73.9% (active) |
| O=C1CSC(c2ccccc2Cl)N1c1nnc(Cn2cnnc2)o1 (stereo unspecified) | 51.7% | 78.8% | 87.1% | 37.3% | 34.2% | 43% | 101% | 58% | 41.9% |
| CN(C)c1ccc2cc(-c3ccc(Cl)c(Cl)c3)c(N)nc2c1 | 15.4% | 42.3% | 54.6% | 66.2% | 27.6% | 28% | 22% | 32.9% | 55.4% |
| C=C(C)[C@@H]1CC[C@]2(C(=O)NCC(=O)O)CC[C@]3(C)[C@H](CC[C@@H]4[C@@]5(C)Cc6c([nH]c7ccccc67)C(C)(C)[C@@H]5CC[C@]43C)[C@@H]12 | 73.5% | 87.8% | 85.5% | 58.5% | 88.5% | 81% | 41.9% | 67.1% | 84.4% |
| CN1C[C@@H](c2ccc(Cl)cc2)[C@]2(NC(=S)N(c3ccc(F)c(Cl)c3)C2=O)[C@@]12C(=O)NC1C=CC(Cl)=C[C@H]12 (stereo partly specified) | 51.9% | 59.8% | 74.6% | 79.8% | 32.8% | -7.71% (active) | 43.2% | 53% | -68% (active) |
| Cc1ccc(S(=O)(=O)Nc2sccc2-c2nc(-c3ccccc3)no2)cc1 | 87.5% | 87.9% | 82.1% | 77.8% | 92.3% | 88.8% | 81.2% | 90.3% | 94.5% |
| O=C(NCc1cn(Cc2cccc(Oc3ccccc3)c2)nn1)c1cccnc1NCc1ccc(Cl)cc1 | 20.6% | 12.5% | 54.5% | 40.7% | 17.1% | 22.1% | 20.8% | 22.5% | 38% |
| COc1cc2oc3cc(C)oc(=O)c3c2cc1OC | 94.1% | 96.8% | 103% | 93.2% | 105% | 92.9% | 82.1% | 87.7% | 83.4% |
| CCCN1CCN(c2ccc3nc(-c4ccc5nc(-c6ccc(OCC)c(OCC)c6)[nH]c5c4)[nH]c3c2)CC1 | -53.3% (active) | -58.2% (active) | -18.7% (active) | -64.9% (active) | -80.3% (active) | 40.5% | -44.8% (active) | -50.2% (active) | -89% (active) |
| CCN(CC)CCCNC(=O)c1ccc(N)cc1O | 95.5% | 87.9% | 90.4% | 95.6% | 108% | 89.6% | 96.6% | 103% | 105% |
| CCCCN1CCN(c2ccc3nc(-c4ccc5nc(-c6cc(OC)c(OC)c(OC)c6)[nH]c5c4)[nH]c3c2)CC1 | 82.9% | 77.6% | 86.4% | 61.4% | 83% | 49.9% | 52.8% | 105% | 50.6% |
| Cc1c(C)c2c(c(C)c1NC(=O)/C=C\C(=O)O)CCC(C)(CCCC(C)CCCC(C)CCCC(C)C)O2 (stereo unspecified) | 60.8% | -85.9% (active) | 102% | -13.4% (active) | 72.1% | 45.5% | 66.7% | 61.1% | 33.5% |
| CSc1nc(N)c(CNC(C)c2ccccc2)c(=O)n1C (stereo unspecified) | 97.4% | 91.4% | 169% | 95% | 105% | 89% | 94.3% | 97.7% | 90.2% |
